Measured values as given in PubChem BioAssay AID1159580 (chemical genetic matrix, 2015).
“And” between values parts separate entries of the source, which are not always exact repeats. Equal values may be shown once. Out of some 5,500 compounds screened, about 2,000 (36%) were called active. Inconclusive results (about 18%) are left out. No stated cut-off is given here; in the data, active means normalized growth mostly below about 0.91 (no sharp cut-off); inconclusive means no clear call, values can overlap the other calls; inactive means mostly above about 0.92. This is one part of the list.

Assay: chemical genetic growth profiling, strain panel (AID 1159580);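 further: tested at 20 µM; growth read once vehicle control cultures reached saturation at 30 °C; 1 = growth at the plate median or of vehicle wells; lower values mean less growth of the strain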
Conditions: S. cerevisiae deletion strains, growth OD

Measured: normalized growth

COc1cc(NS(=O)(=O)c2ccc(N)cc2)ncn1
inactive: locus YAL013W, strain DEP1, active compounds read low 0.998 | locus YAL021C, strain ccr4, active compounds read low 0.988 | locus YAL026C, strain drs2, active compounds read low 0.978 | locus YAL030W, strain snc1, active compounds read low 0.999 | locus YBL061C, strain skt5, active compounds read low 0.987 | locus YBR009C, strain hhf1, active compounds read low 0.996 | locus YBR021W, strain FUR4, active compounds read low 1 | locus YBR023C, strain chs3, active compounds read low 0.983 | locus YBR171W, strain sec66, active compounds read low 0.968 | locus YBR229C, strain ROT2, active compounds read low 0.955 | locus YBR231C, strain swc5, active compounds read low 0.979 | locus YBR279W, strain paf1, active compounds read low 0.964 | locus YCL011C, strain gbp2, active compounds read low 0.968 | locus YCL016C, strain dcc1, active compounds read low 0.981 | locus YCL029C, strain bik1, active compounds read low 0.977 | locus YCL061C, strain MRC1, active compounds read low 0.979 | locus YCL069W, strain vba3, active compounds read low 0.98 | locus YCR088W, strain abp1, active compounds read low 0.97 | locus YDL005C, strain med2, active compounds read low 0.978 | locus YDL035C, strain GPR1, active compounds read low 0.993 | locus YDL040C, strain nat1, active compounds read low 0.969 | locus YDL074C, strain BRE1, active compounds read low 0.966 | locus YDL101C, strain DUN1, active compounds read low 0.979 | locus YDL134C, strain PPH21, active compounds read low 1.01 | locus YDL185W, strain tfp1, active compounds read low 0.983 | locus YDL192W, strain arf1, active compounds read low 0.978 | locus YDR001C, strain nth1, active compounds read low 0.973 | locus YDR069C, strain doa4, active compounds read low 1.03 | locus YDR101C, strain arx1, active compounds read low 0.972 | locus YDR137W, strain rgp1, active compounds read low 0.991 | locus YDR159W, strain sac3, active compounds read low 0.916 | locus YDR162C, strain NBP2, active compounds read low 0.995 | locus YDR195W, strain ref2 0.918 | locus YDR297W, strain sur2, active compounds read low 1 | locus YDR318W, strain mcm21, active compounds read low 0.988 | locus YDR334W, strain swr1, active compounds read low 0.948 | locus YDR335W, strain msn5, active compounds read low 0.971 | locus YDR388W, active compounds read low 0.979 | locus YDR392W, strain spt3, active compounds read low 0.982 | locus YDR502C, strain sam2, active compounds read low 0.984 | locus YEL003W, strain gim4, active compounds read low 1 | locus YEL037C, strain rad23, active compounds read low 0.999 | locus YEL061C, strain CIN8 (second series), active compounds read low 0.96 | locus YEL061C, strain CIN8, active compounds read low 0.982 | locus YER015W, strain faa2, active compounds read low 0.984 | locus YER016W, strain bim1, active compounds read low 0.992 | locus YER110C, active compounds read low 0.973 | locus YER111C, strain swi4, active compounds read low 0.968 | locus YER155C, strain BEM2 (second series), active compounds read low 0.975 | locus YER155C, strain BEM2, active compounds read low 1 | locus YER167W, strain BCK2, active compounds read low 0.992 | locus YFR010W, strain ubp6, active compounds read low 0.97 | locus YGL078C, strain dbp3, active compounds read low 0.977 | locus YGL086W, strain mad1, active compounds read low 0.981 | locus YGL167C, strain pmr1, active compounds read low 0.981 | locus YGL173C, strain kem1, active compounds read low 0.993 | locus YGL227W, strain vid30, active compounds read low 0.959 | locus YGL240W, strain doc1, active compounds read low 0.958 | locus YGL248W, strain PDE1, active compounds read low 0.978 | locus YGL253W, strain hxk2, active compounds read low 0.979 | locus YGR078C, strain PAC10, active compounds read low 0.977 | locus YGR135W, strain pre9, active compounds read low 0.999 | locus YGR252W, strain gcn5, active compounds read low 0.987 | locus YHR013C, strain ard1, active compounds read low 0.986 | locus YHR027C, strain rpn1, active compounds read low 0.983 | locus YHR030C, strain SLT2, active compounds read low 0.997 and 0.991 | locus YHR079C, strain IRE1 (second series), active compounds read low 0.99 | locus YHR079C, strain IRE1, active compounds read low 0.97 | locus YHR094C, strain hxt1, active compounds read low 0.987 | locus YHR129C, strain ARP1, active compounds read low 0.995 | locus YHR142W, strain chs7, active compounds read low 0.968 | locus YHR200W, strain rpn10, active compounds read low 0.982 | locus YIL066C, strain RNR3, active compounds read low 0.976 | locus YIL073C, strain SPO22, active compounds read low 1.02 | locus YIL125W, strain kgd1, active compounds read low 0.982 | locus YIR030C, strain dcg1, active compounds read low 0.974 | locus YJL092W, strain hpr5, active compounds read low 0.98 | locus YJL095W, strain BCK1 (second series), active compounds read low 0.976 | locus YJL095W, strain BCK1, active compounds read low 0.989 and 0.983 | locus YJL115W, strain asf1, active compounds read low 0.964 | locus YJL129C, strain trk1, active compounds read low 0.963 | locus YJL134W, strain LCB3, active compounds read low 0.992 | locus YJL154C, strain vps35, active compounds read low 0.971 | locus YJL164C, strain tpk1, active compounds read low 1 | locus YJL166W, strain qcr8, active compounds read low 0.982 | locus YJL168C, strain set2, active compounds read low 0.985 | locus YJL187C, strain SWE1 (second series), active compounds read low 0.962 | locus YJL187C, strain SWE1, active compounds read low 0.981 | locus YJR043C, strain POL32, active compounds read low 0.994 | locus YJR066W, strain TOR1, active compounds read low 0.943
